{
  "source": "PubChem BioAssay (EPA / NIEHS)",
  "note": "Inconclusive results are not listed. Activity calls are given as the source filed them. How the source made its calls: active means hit-call score of the fitted dose curve at least 0.9, where 1 is the maximum; inconclusive means response in the unintended direction; inactive means score below 0.9.",
  "data": [
    {"target": "Oxysterols receptor LXR-alpha (Homo sapiens) (UniProt Q13133)", "sequence (Q13133 whole entry, looked up)": "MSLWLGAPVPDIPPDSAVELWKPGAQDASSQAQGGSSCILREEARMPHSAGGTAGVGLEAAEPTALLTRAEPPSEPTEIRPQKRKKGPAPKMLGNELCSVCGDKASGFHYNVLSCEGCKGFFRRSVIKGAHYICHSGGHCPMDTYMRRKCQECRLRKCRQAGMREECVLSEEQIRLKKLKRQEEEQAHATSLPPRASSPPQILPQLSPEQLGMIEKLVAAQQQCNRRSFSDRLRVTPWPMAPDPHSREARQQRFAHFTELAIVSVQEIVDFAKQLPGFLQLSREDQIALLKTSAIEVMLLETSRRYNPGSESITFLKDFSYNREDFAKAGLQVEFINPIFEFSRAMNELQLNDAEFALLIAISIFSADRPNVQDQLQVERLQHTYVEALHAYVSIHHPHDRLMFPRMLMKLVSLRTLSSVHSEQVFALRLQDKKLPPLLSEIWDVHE", "assay": "ATG_LXRa_TRANS: Attagene TRANS-FACTORIAL HepG2 Assay for human Liver X Receptor alpha (LXRa) (AID 2282980)", "conditions": "HepG2 Attagene TRANS reporter, LXRa transactivation", "procedure": "ATG_TRANS is a cell-based, multiplexed-readout assay that uses HepG2, a human liver cell line, with measurements taken at 24 hours after chemical dosing in a 24-well plate.ATG_LXRa_TRANS is one of 30 assay component(s) measured or calculated from the ATG_TRANS assay. It is designed to make measurements of mRNA induction, a form of inducible reporter, as detected with fluorescence intensity signals by Reverse transcription polymerase chain reaction (RT-PCR) and Capillary electrophoresis technology.Data from the assay component ATG_LXRa_TRANS was analyzed into 1 assay endpoint. This assay endpoint, ATG_LXRa_TRANS, was analyzed in the positive analysis fitting direction relative to DMSO as the negative control and baseline of activity. Using a type of inducible reporter, measures of mRNA for gain-of-signal activity can be used to understand the reporter gene at the transcription factor-level as they relate to the gene NR1H3. Furthermore, this assay endpoint can be referred to as a primary readout, because this assay has produced multiple assay endpoints where this one serves a reporter gene function. To generalize the intended target to other relatable targets, this assay endpoint is annotated to the nuclear receptor intended target family, where the subfamily is non-steroidal.\nHuman liver HepG2 cells are transiently transfected with multiple reporter transcription units (MRTUs) in 6-well plates using FuGene 6 reagent (Roche; 3 ml FuGene/1 mg DNA). The MRTU constructs are regulated by a cis-regulating element (promoter). […] A major difference between the CIS and TRANS system is that in CIS activities of endogenous TFs are measured, whereas the TRANS assay evaluates changes in activities of exogenous, chimeric NR-Gal4 proteins. […] At the end of 24 hour incubation, total RNA was isolated using TriZol reagent (Invitrogen). The isolated RNA is then reverse-transcribed using oligo(dT) primer and Mo-MLV reverse transcriptase (Invitrogen) with DNAse I (Ambion) treatment for 30 min. The one-tenth of the produced cDNA was amplified by PCR using Taq DNA polymerase (Invitrogen) and two reporter sequence-specific primers. The PCR products were fluorescently labeled by primer extension with 6-arboxyfluorescein (6-FAM) 5'-labeled reporter sequence-specific primer (2 min at 95 C, 20 s at 68 C and 10 min at 72 C) and these products were digested with 5U of HpaI (New England Biolabs) for 2h at 37 C. The fragments were purified using Qiaquick PCR columns (Qiagen), analyzed on an ABI 3130xL genetic analyzer (Applied Biosystems) with peak positions identified by using a set of X-rhodamine (ROX)-labeled MapMarker1000 molecular weight standards (BioVentures). The raw capillary electrophoresis data was processed using Attagraph software (Attagene).", "values": [
      {"smiles": "Brc1ccc(Br)cc1", "outcome": "inactive"},
      {"smiles": "O=[N+]([O-])c1ccccc1O", "outcome": "inactive"},
      {"smiles": "O=C(NC(=O)c1c(F)cccc1F)Nc1cc(Cl)c(OC(F)(F)C(F)C(F)(F)F)cc1Cl", "note": "(stereo not given)", "outcome": "inactive"},
      {"smiles": "Oc1ccc(Cc2ccc(O)cc2)cc1", "outcome": "inactive"},
      {"smiles": "C#C[C@]1(O)CC[C@H]2[C@@H]3CCC4=CC(=O)CC[C@]4(C)[C@H]3CC[C@@]21C", "outcome": "inactive"},
      {"smiles": "Brc1ccc(Oc2c(Br)cc(Br)cc2Br)c(Br)c1", "outcome": "inactive"},
      {"smiles": "O=[N+]([O-])c1ccc(Cl)c([N+](=O)[O-])c1", "outcome": "inactive"},
      {"smiles": "CN(C)CCN(C)C", "outcome": "inactive"},
      {"smiles": "CCOC(=O)OC1=C(c2cc(C)ccc2C)C(=O)NC12CCC(OC)CC2", "note": "(stereo not given)", "outcome": "inactive"},
      {"smiles": "O=CCCl", "outcome": "inactive"},
      {"smiles": "CCOP(=S)(OCC)Oc1ccc(Cl)cc1Cl", "outcome": "inactive"},
      {"smiles": "CCCCCCCCCCBr", "outcome": "inactive"},
      {"smiles": "Oc1c(Br)cc(Br)cc1Br", "outcome": "inactive"},
      {"smiles": "C=CCCl", "outcome": "inactive"},
      {"smiles": "CCCCN(CCCC)C(=S)[S-].CCCCN(CCCC)C(=S)[S-].[Ni+2]", "outcome": "inactive"},
      {"smiles": "O=C/C(Cl)=C(/Cl)C(=O)O", "outcome": "inactive"},
      {"smiles": "OC[C@@H](O)[C@H]1O[C@@H]2O[C@H](C(Cl)(Cl)Cl)O[C@@H]2[C@H]1O", "outcome": "inactive"},
      {"smiles": "COP(=S)(OC)Oc1cc(Cl)c(I)cc1Cl", "outcome": "inactive"},
      {"smiles": "CC(C=O)Cc1ccc2c(c1)OCO2", "note": "(stereo not given)", "outcome": "inactive"},
      {"smiles": "O=[N+]([O-])c1cc([As](=O)(O)O)ccc1O", "outcome": "inactive"},
      {"smiles": "CC(C)=CC1C(C(=O)OCc2cccc(Oc3ccccc3)c2)C1(C)C", "note": "(stereo not given)", "outcome": "inactive"},
      {"smiles": "O=C=Nc1ccc(Cl)cc1", "outcome": "inactive"},
      {"smiles": "CCCCCCCCCCCCCl", "outcome": "inactive"},
      {"smiles": "CCC[CH2][Sn]([CH2]CCC)([CH2]CCC)[CH2]CCC", "outcome": "inactive"},
      {"smiles": "O=C(Cl)OCCOCCOC(=O)Cl", "outcome": "inactive"},
      {"smiles": "O=C(Nc1ccc(Br)cc1)c1cc(Br)cc(Br)c1O", "outcome": "inactive"},
      {"smiles": "COc1nn(C(=O)NS(=O)(=O)c2ccccc2OC(F)(F)F)c(=O)n1C", "outcome": "inactive"},
      {"smiles": "O=S(=O)(F)C(F)(F)C(F)(F)C(F)(F)C(F)(F)F", "outcome": "inactive"},
      {"smiles": "CC(C)(C1CCC(O)CC1)C1CCC(O)CC1", "note": "(stereo not given)", "outcome": "inactive"},
      {"smiles": "OC(Cc1ccccc1Cl)(Cn1[nH]cnc1=S)C1(Cl)CC1", "note": "(stereo not given)", "outcome": "inactive"},
      {"smiles": "CN(C)c1ccc(N=O)cc1", "outcome": "inactive"},
      {"smiles": "CCCCOC(C)=O", "outcome": "inactive"},
      {"smiles": "CC(F)(F)CC(F)(F)F", "outcome": "inactive"},
      {"smiles": "COc1ccc([N+](=O)[O-])cc1O", "outcome": "inactive"},
      {"smiles": "OCCCCO", "outcome": "inactive"},
      {"smiles": "Cc1ccccc1OP(=O)(Oc1ccccc1C)Oc1ccccc1C", "outcome": "inactive"},
      {"smiles": "C1CCC(C2CCCCC2)CC1", "outcome": "inactive"},
      {"smiles": "CN(C1CCCCC1)C1CCCCC1", "outcome": "inactive"},
      {"smiles": "CCOC(=O)CC(=O)CCl", "outcome": "inactive"},
      {"smiles": "O=[N+]([O-])c1c2ccccc2cc2ccccc12", "outcome": "inactive"}
    ]}
  ]
}
